ERK EGF block: qHTS Assay for Inhibitors of the ERK Signaling Pathway using a Homogeneous Screening Assay; Stimulation with EGF; HEK293-V1b, EGF-stimulated phospho-ERK AlphaScreen; Potency, µM (highest dose often 11.5 µM), inactives show at the highest dose activity change, negative = inhibition, hits mostly inhibitors; 0.41% of 130,000 active; active means well fitted inhibition curve with a large enough effect;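 further: plate controls were stimulated vehicle wells for no effect and unstimulated vehicle basal for full effect; nearly all actives have a fitted effect of over 55% in size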
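Homogeneous cell-based phospho-ERK assay: HEK293/V1b cells in 1% FBS, compound 30 min then EGF 5 min, AlphaScreen luminescence. Activity normalized between DMSO and 25 nM EGF controls; AC50 from Hill modelling.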
Numbers without * were called inactive; [ ] = remark or other dose. This is one part of a sample in which hits are shown more often than they occur. Potency means the concentration at half of the fitted maximal effect.

SMILES	ERK EGF block
COc1ccc2c(c1)c(CC(=O)O)c(C)n2Cc1ccc(F)cc1	9%
O=C1/C(=C/c2ccncc2)SC(=S)N1Nc1ccccc1	-3%[57.5 µM]
CC(C)CC1=NN2C(=N)/C(=C\c3coc4ccccc4c3=O)C(=O)N=C2S1	7%
CCOc1ccc(C(CC(=O)O)NC(=O)COc2ccccc2OC)cc1OC (stereo not given)	-3%
C#C[C@]1(O)CC[C@H]2C3CCC4=Cc5oncc5CC4(C)C3CCC21C (stereo not given in full)	19%
Cc1cccc(CNc2nc(-c3ccc(C(=O)N(C)C)cc3)nc3ccccc23)c1	22%
Cc1cc(NC(=O)CSc2nc3cc(C(=O)NCCCOC(C)C)ccc3c(=O)n2Cc2ccco2)no1	5%
O=S(=O)(c1ccc(Cl)c(NC(=S)Nc2ccccc2N2CCOCC2)c1)N1CCOCC1	3%
C[C@@H](NC(=O)c1nc[nH]c1C(=O)N[C@@H](Cc1ccccc1)C(=O)OCc1ccccc1)c1ccccc1	10%[57.5 µM]
CN(C)c1ccc(-c2cc(NCc3ccccc3)ncn2)cc1	34%
COCC(=O)N1CCC[C@@]2(CCN(Cc3nccs3)C2)C1	1%
COc1ccc(-c2cc(C(F)(F)F)c(C#N)c(SCC(=O)O)n2)cc1OC	15%[57.5 µM]
COc1ccc(C(C)=O)cc1COC(=O)c1ccc(S(=O)(=O)N(C)C)cc1	4%
COc1cccc(-c2ccc3ncnc(NCc4ccccc4OC)c3c2)c1	18%
COc1ccc(CCNCC(O)COc2cccc(Br)c2)cc1 (stereo not given)	-2%[57.5 µM]
CCc1ccc(N=c2c([N+](=O)[O-])nn(-c3ccc4c(c3)OCCO4)n2O)cc1	28µM*
CC(=O)Oc1ccc(/C=C/C(=O)CC2OC(Oc3cc(OC(C)=O)c4c(c3)O[C@@H](c3ccc(OC(C)=O)cc3)CC4=O)C(OC(C)=O)C(OC(C)=O)C2OC(C)=O)cc1 (stereo not given in full)	-11%
O=C(O)c1ccc(/C=C2\SC(=S)N(Nc3ccccc3)C2=O)cc1	-11%[57.5 µM]
Cc1ccc(N2CCOCC2)c2c1C(=O)c1ccccc1C2=O	17%
C[C@@H]1Nc2ccc(Cl)cc2S(=O)(=O)N1	-8%
COc1cc([C@@H]2c3cc4c(cc3[C@@H](O[C@@H]3O[C@H]5CO[C@@H](C)O[C@@H]5[C@@H](O)[C@H]3O)[C@@H]3COC(=O)[C@@H]23)OCO4)cc(OC)c1O	-3%
CO[C@]1(NC(=O)C2SC(=C(C(N)=O)C(=O)O)S2)C(=O)N2C(C(=O)O)=C(CSc3nnnn3C)CS[C@H]21 (stereo not given in full)	-13%[25.7 µM]
Cc1cc(N=Nc2ccc(Cl)cc2)cc(CN2CCOCC2)c1O	16µM*
N#Cc1cccc(NC(=O)N2CC3(CCN(C(=O)c4cc(C(F)(F)F)cc(C(F)(F)F)c4)CC3)C2)c1	9%
Cc1ccc2ncnc(Nc3ccccc3)c2c1	3.5µM*
SMILES	ERK EGF block
COc1ccc(-c2[nH]nc3oc(=O)c(CCO)c(C)c23)cc1	16µM*
COc1ccc(-c2cn[nH]c2-c2ccc(OCc3ccccc3)cc2O)cc1OC	22µM*
O=C1C=C(O)c2cccc(O)c2C1=O	-16%[57.5 µM]
O=C(O)Cc1cc2ccccc2nc1C(=O)O	-8%
COc1cccc(/C=N/NC(=O)CNC(=O)COc2ccccc2)c1O	-3%[57.5 µM]
COc1ccc(NC(=O)N2CC3(CCN(C(=O)c4c(C)noc4C)CC3)C2)cc1	-2%
COc1ccc(C(=O)/C=C/Sc2nc3ccccc3o2)cc1	28µM*
COc1ccc(-c2nc(-c3cccnc3)no2)cc1	1%[57.5 µM]
c1ccc2c(c1)CCN(c1ncnc3nc[nH]c13)C2	8%
N#Cc1ccc(CN2CCC3(CC2)CCN(C(=O)c2cc(C(F)(F)F)cc(C(F)(F)F)c2)CC3)cc1	-7%
Cc1cnc(CNc2cc(-c3ccoc3)ncn2)cn1	25%
COc1cc2ncnc(NCc3ccc(C)o3)c2cc1OC	28µM*
CC(=O)/C(=C\c1ccccc1)CC(=O)O	29%
CCOC(=O)C1CCN(c2ncnc3c2cnn3-c2ccc(OC)cc2)CC1	10%[57.5 µM]
CC(c1ccccc1)N1C(=O)/C(=C/c2ccncc2)SC1=S (stereo not given)	22µM*
O=C1c2cccc3cccc(c23)C(=O)N1CCN1CCN(C(=S)Nc2ccc(Cl)cc2)CC1	8%
COc1ccccc1/C=C\C(=O)NCC(=O)N/N=C/c1ccc(O)cc1O	-3%[57.5 µM]
COc1ccccc1CNc1ncncc1-c1ccccc1C	8%
CN(C)C(=O)[C@]1(C)C[C@H]1[C@H](NC(=O)CNC(=O)[C@@H]1CCCN1C(=O)[C@]1(C)C[C@H]1[C@H](NC(=O)OCc1ccccc1)c1ccccc1)c1ccccc1	-10%
CCCn1c(C)nc2c(NCC3CCCN3CC)nc(C)nc21 (stereo not given)	-2%
O=C(O)C(c1ccccc1)N1C(=O)/C(=C/c2cccs2)SC1=S (stereo not given)	5%[57.5 µM]
COC(=O)/C(C#N)=C1/C=Cc2ccccc2N1C	-6%
Cc1cc(N/N=C/c2ccccc2O)nc(-c2ccccc2O)n1	-1%
CCCCNC(=O)NCCN1CCOCC1	2%[57.5 µM]
CC(=O)c1ccccc1OCC(O)CN1CCN(CCN2C(=O)c3cccc4cccc(c34)C2=O)CC1 (stereo not given)	25µM*
SMILES	ERK EGF block
C=CCC(Nc1ccc(OC)cc1)(C(=O)OCC)c1ccccc1 (stereo not given)	-10%
CC(Sc1cccc[n+]1[O-])C(=O)Nc1ccc([N+](=O)[O-])cc1Cl (stereo not given)	5%
CS(=O)(=O)N1CCC2(CCN(C(c3ccccc3)c3ccccc3)CC2)CC1	1%
Cc1ccc(OCCOCCN2CCCCC2)c([N+](=O)[O-])c1	-11%
Cc1ccc(-c2csc(=Nc3cccnc3)n2CCCn2ccnc2)cc1C	28µM*
NNC(=S)Nc1ccc(Cl)cc1	-5%
N[C@@H]1C(O)OC(CO)C(O)C1O (stereo not given in full)	12%
CN1/C(=C/C(=O)C2CC2)C(C)(C)c2ccccc21	11%
Cc1ccc(NC(=O)c2ccc(Cl)cc2Cl)cc1O	1%[57.5 µM]
COc1ccc(NC(=O)c2c([N+](=O)[O-])c(C(C)(C)C)nn2C)cc1	0%[57.5 µM]
Clc1ccc(-c2ncc3ccccn23)cc1	32µM*
COCc1ccc(CN2CCc3c([nH]c4ccccc34)C2C(C)(C)C)o1 (stereo not given)	-5%
C[C@H]1CC[C@@H]2N(C1)C[C@H]1[C@@H]3C[C@H]4[C@@H](C/C(=N\O)[C@H]5C[C@@H](O)CC[C@@]54C)[C@@H]3CC[C@H]1[C@]2(C)O	-12%
C=CCN(CC=C)CCOc1ccc(OC(C)C)cc1	4%
COC(=O)C1OC(=O)C2OC23[C@]2(C)C(OC(C)=O)CC4C(C)(C)C(=O)CC[C@]4(C)C2CC[C@@]13C (stereo not given in full)	22%
CCCC/C=C/C(NC(=O)c1ccc(C(F)(F)F)cc1)c1ccccc1 (stereo not given)	1%
COc1cccc(-c2oc3ccccc3c(=O)c2O)c1	16%
COC(=O)[C@H]1C[C@H]2CC[C@H](O)C[C@H]2N1Cc1c(F)cccc1Cl	1%
CCNc1nc2cccnc2s1	-2%[57.5 µM]

Screens as filed in PubChem BioAssay.
